Results from the supplement of paper PMC10849652.
The full data set covers some 8,800 targets. This sample favours those with a hit. About 0.5% of all pairs of compound and target were hits.

What was measured:
Test in all cases: log2 fold change, soluble protein after heating vs DMSO (PISA); higher = thermal stabilisation; K562 lysate, 10 uM; active = over 0.2 and 3.5 SD of the protein, either way, in both replicates (recomputed)
erlotinib = compound: C#Cc1cccc(Nc2ncnc3cc(OCCOC)c(OCCOC)cc23)c1 [erlotinib]
How it was run: (§1)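 K562 pellets were dounce-homogenised in PBS pH 7.4 with 1 mM MgCl2, and the crude extract at 1 mg/mL protein was treated with 10 μM compound for 30 min. Aliquots were heated for 3 min across 48°C-58°C, pooled, and brought to 0.5% NP-40 at 4°C; soluble protein was the supernatant after 21,000xg for 90 min. Soluble protein was quantified by TMTpro 16plex LC-MS/MS with channel sums equalised, and reported as log2 fold change in thermal stability against DMSO controls, with values from duplicates.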

[1] = compound: C/C(=N\NC(=O)C1=CC(=CC=C1)S(=O)(=O)N2CCOCC2)/C3=C(C=CC(=C3)Cl)O
How it was run: as §1

[2] = compound: C1=CC(=CC=C1C2=NC3=C(N2)C=C(C=C3)C(=O)N)OC4=CC=C(C=C4)Cl
How it was run: as §1

[3] = compound: C1=CC2=C(C=CC(=C2)/C=C\3/C(=O)NC(=NCC4=CC=CS4)S3)N=C1
How it was run: as §1

[4] = compound: C1=CC2=NC=CN=C2C=C1/C=C/3\C(=O)NC(=O)S3
How it was run: as §1

[5] = compound: C1=CC=C(C=C1)C2=NC(=C(N2)C3=CC=NC=C3)C4=CC(=C(C=C4)Cl)O
How it was run: as §1

[6] = compound: C1=CC=C2C(=C1)C3=NNC4=CC=CC(=C43)C2=O
How it was run: as §1

[7] = compound: C1CCN(C1)C(=O)NC2=CC=CC(=C2)NC3=NC=C(C(=N3)NCCC4=CN=CN4)Br
How it was run: as §1

[8] = compound: C1CN(CCC1(CC2=CC=C(C=C2)Cl)N)C3=NC=NC4=C3C=CN4
How it was run: as §1

IRAK-1-4 Inhibitor I = compound: C1COCCN1CCN2C3=CC=CC=C3N=C2NC(=O)C4=CC(=CC=C4)[N+](=O)[O-] [IRAK-1-4 Inhibitor I]
How it was run: as §1

Measured: log2 fold change

RAP1B (UniProt P61224)
inactive: erlotinib -0.017 | [1] -0.085 | [2] 0.024 | [3] 0.016 | [4] -0.031 | [5] 0.006 | [6] -0.014 | [7] -0.033 | [8] -0.004 | IRAK-1-4 Inhibitor I 0.014

SERPINI1 (UniProt Q99574)
UniProt Q99574, sequence (Q99574 whole entry, looked up): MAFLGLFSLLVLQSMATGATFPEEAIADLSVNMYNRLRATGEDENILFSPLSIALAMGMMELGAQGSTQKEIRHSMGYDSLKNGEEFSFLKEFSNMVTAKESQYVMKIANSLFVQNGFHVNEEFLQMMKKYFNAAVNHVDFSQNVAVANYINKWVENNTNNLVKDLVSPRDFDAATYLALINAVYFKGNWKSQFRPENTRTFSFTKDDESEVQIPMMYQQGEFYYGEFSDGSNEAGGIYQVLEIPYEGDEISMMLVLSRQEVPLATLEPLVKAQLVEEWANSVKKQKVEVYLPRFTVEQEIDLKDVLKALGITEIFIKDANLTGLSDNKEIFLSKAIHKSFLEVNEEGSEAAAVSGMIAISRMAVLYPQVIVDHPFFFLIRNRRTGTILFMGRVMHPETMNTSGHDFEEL
inactive: erlotinib -0.003 | [1] -0.021 | [2] -0.037 | [3] 0.027 | [4] 0.054 | [5] -0.007 | [6] -0.117 | [7] 0.029 | [8] 0.038 | IRAK-1-4 Inhibitor I 0.031

SBF1 isoform 4 (UniProt O95248)
UniProt O95248, sequence (O95248 whole entry, looked up): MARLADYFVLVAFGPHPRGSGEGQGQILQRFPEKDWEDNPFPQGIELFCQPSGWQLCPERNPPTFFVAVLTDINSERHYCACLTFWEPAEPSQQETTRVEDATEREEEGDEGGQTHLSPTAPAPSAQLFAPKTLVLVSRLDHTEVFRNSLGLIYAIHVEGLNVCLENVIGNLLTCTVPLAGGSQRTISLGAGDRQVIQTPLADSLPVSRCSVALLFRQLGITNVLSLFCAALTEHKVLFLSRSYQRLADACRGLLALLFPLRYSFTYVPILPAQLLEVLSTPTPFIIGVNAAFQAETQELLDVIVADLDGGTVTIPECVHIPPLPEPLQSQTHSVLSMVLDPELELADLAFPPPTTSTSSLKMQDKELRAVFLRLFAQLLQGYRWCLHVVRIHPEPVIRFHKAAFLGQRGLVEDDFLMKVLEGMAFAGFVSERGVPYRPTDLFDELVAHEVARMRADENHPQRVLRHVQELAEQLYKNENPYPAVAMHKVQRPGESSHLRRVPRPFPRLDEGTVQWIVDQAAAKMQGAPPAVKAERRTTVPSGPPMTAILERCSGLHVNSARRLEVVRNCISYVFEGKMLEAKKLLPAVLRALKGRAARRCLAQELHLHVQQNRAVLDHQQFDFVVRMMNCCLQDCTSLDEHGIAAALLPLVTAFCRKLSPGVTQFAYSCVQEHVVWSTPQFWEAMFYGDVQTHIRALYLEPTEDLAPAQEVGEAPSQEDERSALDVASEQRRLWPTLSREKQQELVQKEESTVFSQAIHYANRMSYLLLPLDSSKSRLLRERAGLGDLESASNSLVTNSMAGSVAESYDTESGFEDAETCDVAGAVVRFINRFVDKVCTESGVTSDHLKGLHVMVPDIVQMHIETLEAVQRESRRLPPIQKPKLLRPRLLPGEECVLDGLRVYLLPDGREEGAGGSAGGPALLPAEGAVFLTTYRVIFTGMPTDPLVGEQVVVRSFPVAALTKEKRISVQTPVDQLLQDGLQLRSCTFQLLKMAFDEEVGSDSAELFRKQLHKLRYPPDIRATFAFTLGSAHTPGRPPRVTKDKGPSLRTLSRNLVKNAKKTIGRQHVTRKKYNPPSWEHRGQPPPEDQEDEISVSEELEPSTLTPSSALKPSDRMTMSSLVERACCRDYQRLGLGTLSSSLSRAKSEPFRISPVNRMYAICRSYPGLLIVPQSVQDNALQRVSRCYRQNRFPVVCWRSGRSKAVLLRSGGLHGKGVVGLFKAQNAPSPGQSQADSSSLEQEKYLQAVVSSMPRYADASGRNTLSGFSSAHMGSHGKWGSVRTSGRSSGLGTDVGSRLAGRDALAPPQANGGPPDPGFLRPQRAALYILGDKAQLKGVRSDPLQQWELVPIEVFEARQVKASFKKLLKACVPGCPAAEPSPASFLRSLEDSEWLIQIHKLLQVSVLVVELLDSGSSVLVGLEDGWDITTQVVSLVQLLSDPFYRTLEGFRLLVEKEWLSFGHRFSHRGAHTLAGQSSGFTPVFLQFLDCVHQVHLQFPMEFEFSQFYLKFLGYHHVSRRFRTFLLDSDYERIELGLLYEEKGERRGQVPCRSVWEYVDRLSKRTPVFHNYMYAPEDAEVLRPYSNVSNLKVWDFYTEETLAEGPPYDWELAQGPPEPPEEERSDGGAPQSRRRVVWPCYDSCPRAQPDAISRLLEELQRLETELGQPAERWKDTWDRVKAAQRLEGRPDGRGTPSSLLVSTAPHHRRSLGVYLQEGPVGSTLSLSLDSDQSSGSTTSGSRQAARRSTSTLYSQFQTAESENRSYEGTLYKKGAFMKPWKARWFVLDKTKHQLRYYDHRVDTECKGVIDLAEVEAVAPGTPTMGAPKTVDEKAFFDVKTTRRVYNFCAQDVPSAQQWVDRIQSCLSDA
inactive: erlotinib 0.033 | [1] -0.059 | [2] 0.042 | [3] -0.052 | [4] -0.005 | [5] -0.027 | [6] -0.029 | [7] 0.028 | [8] -0.026 | IRAK-1-4 Inhibitor I -0.002

RNF168 (UniProt Q8IYW5)
active: [7] -0.311
inactive: erlotinib -0.018 | [1] -0.023 | [2] 0.001 | [3] -0.081 | [4] 0.037 | [5] -0.007 | [6] -0.114 | [8] 0.053 | IRAK-1-4 Inhibitor I 0.008

RPL27 (UniProt P61353)
inactive: erlotinib 0.002 | [1] -0.02 | [2] -0.04 | [3] -0.033 | [4] 0.011 | [5] 0.011 | [6] 0.03 | [7] 0.052 | [8] -0.014 | IRAK-1-4 Inhibitor I -0.014

SAR1A (UniProt Q9NR31)
UniProt Q9NR31, sequence (Q9NR31 whole entry, looked up): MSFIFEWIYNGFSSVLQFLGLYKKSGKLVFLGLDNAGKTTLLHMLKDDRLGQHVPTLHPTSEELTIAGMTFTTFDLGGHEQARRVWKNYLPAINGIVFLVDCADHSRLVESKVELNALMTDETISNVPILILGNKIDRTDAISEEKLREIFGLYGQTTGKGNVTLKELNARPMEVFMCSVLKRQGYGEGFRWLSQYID
inactive: erlotinib -0.268 | [1] -0.112 | [2] 0.05 | [3] -0.019 | [4] -0.063 | [5] -0.056 | [6] 0.048 | [7] -0.08 | [8] 0.001 | IRAK-1-4 Inhibitor I -0.029

RAB3IL1 (UniProt Q8TBN0)
inactive: erlotinib -0.026 | [1] 0.005 | [2] -0.021 | [3] 0.024 | [4] -0.05 | [5] 0.053 | [6] -0.038 | [7] -0.013 | [8] -0.003 | IRAK-1-4 Inhibitor I 0.011

RASA2 (UniProt Q15283)
inactive: erlotinib 0.016 | [1] -0.001 | [2] -0.054 | [3] -0.071 | [4] -0.028 | [5] 0.018 | [6] -0.069 | [7] -0.024 | [8] 0.028 | IRAK-1-4 Inhibitor I -0.003

RTN4IP1 (UniProt Q8WWV3)
UniProt Q8WWV3, sequence (Q8WWV3 whole entry, looked up): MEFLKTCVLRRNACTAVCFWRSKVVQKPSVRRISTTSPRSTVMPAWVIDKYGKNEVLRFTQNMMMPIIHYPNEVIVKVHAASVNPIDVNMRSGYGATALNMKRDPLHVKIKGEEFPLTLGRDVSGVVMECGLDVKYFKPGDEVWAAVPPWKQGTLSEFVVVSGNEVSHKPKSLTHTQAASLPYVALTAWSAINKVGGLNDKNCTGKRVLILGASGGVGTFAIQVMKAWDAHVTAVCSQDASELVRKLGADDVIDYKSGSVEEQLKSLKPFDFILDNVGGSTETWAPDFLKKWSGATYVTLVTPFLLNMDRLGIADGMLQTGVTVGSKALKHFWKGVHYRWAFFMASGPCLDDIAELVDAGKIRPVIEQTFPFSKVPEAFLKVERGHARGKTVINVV
inactive: erlotinib -0.028 | [1] 0.031 | [2] -0.028 | [3] 0.065 | [4] -0.017 | [5] -0.003 | [6] 0.022 | [7] 0.033 | [8] -0.016 | IRAK-1-4 Inhibitor I 0.011

SEC62 (UniProt Q99442)
UniProt Q99442, sequence (Q99442 whole entry, looked up): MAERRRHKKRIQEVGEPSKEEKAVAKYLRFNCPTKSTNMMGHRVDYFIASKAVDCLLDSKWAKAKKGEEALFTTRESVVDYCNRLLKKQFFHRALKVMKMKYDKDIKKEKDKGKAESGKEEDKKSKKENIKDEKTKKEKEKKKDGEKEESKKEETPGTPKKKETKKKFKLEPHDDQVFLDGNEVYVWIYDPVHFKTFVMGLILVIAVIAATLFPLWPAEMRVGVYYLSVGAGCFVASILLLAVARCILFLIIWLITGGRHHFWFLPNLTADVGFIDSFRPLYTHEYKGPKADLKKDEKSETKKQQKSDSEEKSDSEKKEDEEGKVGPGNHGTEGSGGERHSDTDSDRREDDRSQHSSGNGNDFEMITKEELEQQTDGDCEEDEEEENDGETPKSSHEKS
inactive: erlotinib -0.046 | [1] -0.008 | [2] 0.018 | [3] 0.046 | [4] -0.021 | [5] 0.036 | [6] -0.022 | [7] -0.017 | [8] -0.009 | IRAK-1-4 Inhibitor I 0.042

RBM4 (UniProt Q9BWF3)
inactive: erlotinib -0.031 | [1] 0.059 | [2] -0.008 | [3] 0.009 | [4] 0.008 | [5] -0.065 | [6] -0.008 | [7] 0.001 | [8] 0 | IRAK-1-4 Inhibitor I -0.003

RABGGTB (UniProt P53611)
inactive: erlotinib 0.01 | [1] 0.026 | [2] -0.015 | [3] 0.021 | [4] 0.04 | [5] -0.023 | [6] -0.093 | [7] -0.029 | [8] 0.003 | IRAK-1-4 Inhibitor I 0.03

RPS29 (UniProt P62273)
inactive: erlotinib 0.088 | [1] 0.023 | [2] 0.018 | [3] -0.064 | [4] -0.026 | [5] 0.017 | [6] 0.051 | [7] 0.018 | [8] -0.037 | IRAK-1-4 Inhibitor I 0.046

RBM8A (UniProt Q9Y5S9)
inactive: erlotinib -0.061 | [1] 0.035 | [2] -0.002 | [3] 0.069 | [4] -0.042 | [5] 0.029 | [6] 0.093 | [7] 0.086 | [8] -0.076 | IRAK-1-4 Inhibitor I -0.059

SDHC (UniProt Q99643)
inactive: erlotinib 0.013 | [1] 0.002 | [2] 0.001 | [3] 0 | [4] -0.048 | [5] -0.01 | [6] 0.02 | [7] -0.02 | [8] -0.067 | IRAK-1-4 Inhibitor I 0.032

RAB1B (UniProt Q9H0U4)
inactive: erlotinib -0.009 | [1] -0.005 | [2] 0.011 | [3] 0.019 | [4] -0.002 | [5] 0.005 | [6] -0.008 | [7] 0.014 | [8] 0.003 | IRAK-1-4 Inhibitor I 0.055

RAB27A (UniProt P51159)
inactive: erlotinib -0.045 | [1] 0.023 | [2] -0.014 | [3] 0.009 | [4] -0.009 | [5] -0.003 | [6] -0.025 | [7] -0.031 | [8] -0.015 | IRAK-1-4 Inhibitor I -0.049

RPL31 (UniProt P62899)
inactive: erlotinib -0.018 | [1] -0.097 | [2] -0.03 | [3] -0.01 | [4] 0.001 | [5] 0 | [6] 0.038 | [7] 0.043 | [8] -0.039 | IRAK-1-4 Inhibitor I 0.026

SCCPDH (UniProt Q8NBX0)
inactive: erlotinib -0.213 | [1] -0.055 | [2] -0.027 | [3] 0.083 | [4] -0.243 | [5] 0.052 | [6] 0.185 | [7] -0.03 | [8] 0.026 | IRAK-1-4 Inhibitor I 0.016

SCO2 (UniProt O43819)
UniProt O43819, sequence (O43819 whole entry, looked up): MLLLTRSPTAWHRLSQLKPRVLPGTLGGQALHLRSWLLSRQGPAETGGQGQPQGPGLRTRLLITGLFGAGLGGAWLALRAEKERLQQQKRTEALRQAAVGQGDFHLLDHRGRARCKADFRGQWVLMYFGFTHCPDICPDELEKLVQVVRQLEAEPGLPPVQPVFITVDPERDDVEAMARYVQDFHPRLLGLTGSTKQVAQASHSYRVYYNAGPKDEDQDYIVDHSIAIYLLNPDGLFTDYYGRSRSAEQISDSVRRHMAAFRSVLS
inactive: erlotinib 0.055 | [1] -0.09 | [2] 0.057 | [3] 0.023 | [4] -0.017 | [5] 0.085 | [6] 0.035 | [7] 0.014 | [8] 0.041 | IRAK-1-4 Inhibitor I -0.015

RDH10 (UniProt Q8IZV5)
inactive: erlotinib 0.043 | [1] 0.001 | [2] -0.019 | [3] 0.087 | [4] -0.028 | [5] -0.022 | [6] -0.013 | [7] 0.024 | [8] -0.023 | IRAK-1-4 Inhibitor I 0.001

SEC16A isoform 5 (UniProt O15027)
inactive: erlotinib 0.006 | [1] -0.019 | [2] 0.025 | [3] -0.016 | [4] -0.031 | [5] -0.038 | [6] -0.085 | [7] -0.022 | [8] 0.002 | IRAK-1-4 Inhibitor I -0.005

RANBP6 (UniProt O60518)
UniProt O60518, sequence (O60518 whole entry, looked up): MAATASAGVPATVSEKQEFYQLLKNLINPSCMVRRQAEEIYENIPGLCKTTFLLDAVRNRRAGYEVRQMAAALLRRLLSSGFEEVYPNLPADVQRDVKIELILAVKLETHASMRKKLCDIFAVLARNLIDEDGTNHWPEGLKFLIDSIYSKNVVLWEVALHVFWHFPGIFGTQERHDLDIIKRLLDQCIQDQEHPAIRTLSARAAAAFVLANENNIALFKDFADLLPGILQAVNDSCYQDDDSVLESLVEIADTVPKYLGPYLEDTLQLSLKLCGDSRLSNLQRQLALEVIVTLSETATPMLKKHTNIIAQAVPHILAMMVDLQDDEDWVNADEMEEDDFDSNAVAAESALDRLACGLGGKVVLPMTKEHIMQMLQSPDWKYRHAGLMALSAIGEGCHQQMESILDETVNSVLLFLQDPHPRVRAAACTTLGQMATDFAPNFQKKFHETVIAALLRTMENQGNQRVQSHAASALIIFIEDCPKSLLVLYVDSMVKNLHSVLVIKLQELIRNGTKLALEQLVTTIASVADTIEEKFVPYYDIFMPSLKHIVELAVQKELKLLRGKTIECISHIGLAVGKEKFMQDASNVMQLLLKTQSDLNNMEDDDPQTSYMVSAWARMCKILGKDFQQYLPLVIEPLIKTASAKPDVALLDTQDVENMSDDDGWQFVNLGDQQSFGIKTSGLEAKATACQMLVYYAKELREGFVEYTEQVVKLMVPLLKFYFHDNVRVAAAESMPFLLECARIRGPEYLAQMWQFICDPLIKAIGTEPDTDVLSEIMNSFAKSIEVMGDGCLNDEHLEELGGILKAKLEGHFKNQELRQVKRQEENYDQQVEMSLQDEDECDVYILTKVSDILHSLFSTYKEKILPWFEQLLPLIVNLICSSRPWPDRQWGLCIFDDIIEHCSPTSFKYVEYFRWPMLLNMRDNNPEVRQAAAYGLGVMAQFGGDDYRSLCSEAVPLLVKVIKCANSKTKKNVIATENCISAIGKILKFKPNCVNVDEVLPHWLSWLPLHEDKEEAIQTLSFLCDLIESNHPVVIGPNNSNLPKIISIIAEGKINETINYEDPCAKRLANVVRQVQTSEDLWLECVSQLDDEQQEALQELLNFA
inactive: erlotinib 0.045 | [1] -0.043 | [2] -0.003 | [3] -0.034 | [4] 0.061 | [5] 0.027 | [6] 0.021 | [7] 0.044 | [8] -0.019 | IRAK-1-4 Inhibitor I 0.04

R3HCC1 (UniProt Q9Y3T6)
inactive: erlotinib -0.015 | [1] -0.118 | [2] 0.055 | [3] 0.074 | [4] -0.086 | [5] 0.071 | [6] -0.008 | [7] 0.006 | [8] -0.016 | IRAK-1-4 Inhibitor I -0.044

SCAF1 (UniProt Q9H7N4)
inactive: erlotinib 0.016 | [1] 0.113 | [2] 0.066 | [3] 0.218 | [4] 0.025 | [5] -0.022 | [6] 0.033 | [7] 0.047 | [8] 0.041 | IRAK-1-4 Inhibitor I 0.081

RNPS1 (UniProt Q15287)
UniProt Q15287, sequence (Q15287 whole entry, looked up): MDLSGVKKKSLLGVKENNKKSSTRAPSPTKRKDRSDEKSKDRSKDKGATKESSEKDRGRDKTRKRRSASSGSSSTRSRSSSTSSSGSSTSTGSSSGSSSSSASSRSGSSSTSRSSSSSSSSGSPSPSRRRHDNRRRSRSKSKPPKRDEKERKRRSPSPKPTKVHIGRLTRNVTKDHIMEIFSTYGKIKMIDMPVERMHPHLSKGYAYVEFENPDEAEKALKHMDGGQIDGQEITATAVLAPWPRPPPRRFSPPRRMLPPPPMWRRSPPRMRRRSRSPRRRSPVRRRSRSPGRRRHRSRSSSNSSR
inactive: erlotinib -0.008 | [1] -0.105 | [2] 0.025 | [3] -0.151 | [4] -0.005 | [5] -0.006 | [6] 0.027 | [7] -0.016 | [8] -0.073 | IRAK-1-4 Inhibitor I 0.023

RFWD3 (UniProt Q6PCD5)
inactive: erlotinib -0.12 | [1] 0.005 | [2] 0.048 | [3] -0.061 | [4] 0.062 | [5] 0.029 | [6] -0.039 | [7] -0.086 | [8] 0.053 | IRAK-1-4 Inhibitor I 0.054

SASS6 (UniProt Q6UVJ0)
inactive: erlotinib 0.024 | [1] 0.016 | [2] 0.028 | [3] -0.019 | [4] -0.009 | [5] 0.015 | [6] -0.023 | [7] -0.012 | [8] 0 | IRAK-1-4 Inhibitor I -0.021

RIC1 (UniProt Q4ADV7)
inactive: erlotinib 0 | [1] -0.239 | [2] -0.074 | [3] 0.025 | [4] -0.176 | [5] 0.044 | [6] 0.035 | [7] 0.038 | [8] 0.057 | IRAK-1-4 Inhibitor I 0.022
